Structures are written as SMILES. The campaign covered roughly 69,000 compounds. About 8,600 (12%) showed an effect of 50% or more. The sample as a whole holds a higher share of strong results than the screen did.

In this assay the test system is Plasmodium berghei. The assay is described as follows: Screen against P. berghei liver stage (PbLuc), transformed with Luciferase, at 10uM. In kind it is functional, HepG2. To be noted: tested at 10 uM.
As to `CCCNS(=O)(=O)c1cnccc1N1CCN(C(C)C)CC1`, the INHIBITION stood at -15.5%.
As for `Cc1nc(O)cc(C2CCN(Cc3ccc(F)c(F)c3)C2)n1` (configuration not stated), the figure is 30.8%; as for `Cc1cc(C(=O)N2CC[C@@H]3CN(CCC(C)C)S(=O)(=O)[C@@H]3CC2)no1`, 6.27%; as for `Cc1nc(NCc2cccc(F)c2)cc(C2CCNCC2)n1`, 24.8%.
The result for `Oc1cc(CN2CCC(O)(Cn3ccnc3)CC2)nc2ccc(F)cc12` reads 62.8%.
As to `CNc1cccc(C2CCN(C(C)=O)CC2)n1`, the INHIBITION is on record as -9.51%.
The result for `O=C(NCCN1CCCS1(=O)=O)c1scnc1Cl` reads 40.2%; that for `Cc1cc(C(=O)NCc2ccco2)nn1C`, 10.075%.
As for `Cc1ccc(CN2CC[C@H]3OCC[C@@]3(COCC(=O)N(C)C)C2)s1`, the figure is 54.8%.
Regarding `Cc1ccc2cc(CNCCCN3CCOCC3)c(=O)[nH]c2c1C`, the INHIBITION is given as -5.71%.
The result for `COc1ccc(-c2cc(C3CCCNC3)ccn2)cc1` (configuration not stated) reads -3.02%.
As to `CCC[C@H]1CN(S(C)(=O)=O)C[C@@H]1NC(=O)COC(C)C`, the INHIBITION is on record as 34.9%.
The result for `CNc1nc2cn(-c3cccc(OC)c3)c(=O)c-2c[nH]1` reads -98.45%.
Take `O=C(Cc1cccc(F)c1)NCCCNC(=O)c1cccc(O)c1`: the INHIBITION is listed as -29.7%.
As for `CN(Cc1ccsc1)C(=O)CNC(=O)N1CCc2ccccc2C1`, the figure is 54.8%; as for `Cc1nsc(N2CCN(CC(=O)N(C3CC3)C(C)C3CC3)CC2)n1` (configuration not stated), 22.6%; as for `O=C(Cc1cccnc1)N1CCC(OCc2ccccc2)CC1`, 7.84%.
As to `CCc1nc(CN2CCN(C(=O)c3cc(C)nn3C)CC2)cs1`, the INHIBITION worked out at 76.9%.
As for `CCOCCCC(=O)N1CCCC1c1nc(-c2ccccc2F)c[nH]1` (configuration not stated), the figure is 29.5%; as for `NCC1CCCN(c2nc(-c3ccccc3)nc3c2CCNCC3)C1` (configuration not stated), 19.5%.
As for `CCCNC(=O)COc1cccc(-c2nc(C(C)C)no2)c1`, the figure is 31.3%; as for `N#Cc1ccccc1N1CCCN(C(=O)CCc2cccs2)CC1`, -29.1%.
As for `CNC(=O)c1ccc(C(=O)N2CCC(Nc3cccnn3)CC2)cn1`, the figure is -0.219%; as for `CNC(=O)c1cn2cc(-c3cccc(Cl)c3)n(CC3CC3)c(=O)c2n1`, 55.4%; as for `CC(C)COCC1CN(Cc2ccoc2)Cc2ncn(C)c21` (configuration not stated), 9.51%.
Take `CN1CCN(c2ccc(F)cc2NC(=O)NCc2ccon2)CC1`: the INHIBITION worked out at 51.6%.
The result for `CC(C)Oc1cccc(CNC(=O)NC(C)(C(=O)O)c2ccco2)c1` (configuration not stated) reads 14.4%; that for `O=S(=O)(c1ccccc1Br)N1CCC2(CC1)OCCS2`, 0.325%.
As for `Cc1ccc(C(C)NC(=O)N2CCNC(=O)CC2)cc1F` (configuration not stated), the figure is 42.3%; as for `c1ccc2sc(CN3CCOC(Cn4cncn4)C3)nc2c1` (configuration not stated), 85.9%.
For `Cc1nnc(NCc2ccccc2S(=O)(=O)N(C)C)c(C#N)c1C`, the INHIBITION is listed as 15.92%.
As for `CCC(CC)c1cc(CNC(=O)N2CCCC(c3ncc[nH]3)C2)on1` (configuration not stated), the figure is -1.79%; as for `CCc1ncc(C(=O)N2CCCN(C3CCCC3)CC2)cn1`, 43.6%.
The result for `N#Cc1ccc(S(=O)(=O)NC(=O)c2csc(-c3ccco3)n2)cc1` reads 54.3%; that for `Cc1ccc2nc(C3CCN(CC(C)C)CC3)nc(O)c2c1`, -8.07%; that for `Cc1ccc2oc(CN3CCC(C(=O)O)(n4ccnc4)CC3)c(C)c2c1`, -23.5%.
The result for `CC(C)n1cnc2c1C(C(=O)NCCC#N)N(Cc1ccccc1)CC2` (configuration not stated) reads 15.1%; that for `COCC(=O)NCC[C@H]1CC(C)(C)Oc2ccc(OC)cc21`, 1.11%.
Take `Clc1snnc1CN1CCCC1Cn1cccn1` (configuration not stated): the INHIBITION is -36.1%.
The result for `COCC1CN(c2ccc(C)nn2)Cc2cnn(CC3CCOCC3)c21` (configuration not stated) reads 13.6%.
As for `CC(=O)N1CCC(n2ccc(-c3cnc(NCC(C)C)nc3)n2)CC1`, the figure is 56%.
The result for `COc1cc(N2CCN(Cc3ccsc3)C(CCO)C2)nc(N)n1` (configuration not stated) reads 23.3%; that for `NC(=O)c1cc2c(nc1N)CCN(C(=O)C1CCCCC1)C2`, 62.9%; that for `Cc1cc(C)c(CNc2cnn(CC(O)CN(C)C)c2)c(C)c1` (configuration not stated), 29.8%.
With `CN1CCN(Cc2cnn(-c3ccc(F)cc3)c2)[C@H]2CS(=O)(=O)C[C@H]21`, the INHIBITION came to 69.8%.
As for `CCn1cc(CN2CCCN(C(=O)C3(C#N)CCCCC3)CC2)cn1`, the figure is 45.2%; as for `O=C(c1ccc[nH]1)N1CCc2c(COCC3CC3)cncc2C1`, 14.8%.
With `COc1cccc(N2CCN(C(=O)c3noc4c3CCCC4)CC2)c1`, the INHIBITION stood at 12.6%.
The result for `CN1[C@H](CN2CCCC2)C[C@@H]2CN(C(=O)Cc3cccs3)CC[C@@H]21` reads 49.1%; that for `CC(C)N(C)S(=O)(=O)N(C)Cc1ccc2c(c1)OCCO2`, -10.1%.
Regarding `CCC(NC1Cc2ccccc2C1)c1ccc(S(C)(=O)=O)cc1` (configuration not stated), the INHIBITION is listed as 29.4%.
The result for `CC(C)(C)c1nc(NS(=O)(=O)c2ccccc2F)no1` reads 82.2%; that for `O=C(NCC1CCOC1)c1ccc(-c2ccccc2)[nH]c1=O` (configuration not stated), -26.6%.
As for `Cc1cc(S(=O)(=O)NCC(C)(C)N)c(F)cc1F`, the figure is 48.8%.
In the case of `O=C(Cc1ccon1)N1CCN(c2ccc(F)cc2Cl)CC1`, the INHIBITION came to 50%.
As for `CCCc1cc(CNC2CCN(c3nc4ccccc4s3)CC2)on1`, the figure is 67.8%.
As for `O=C(Cc1csc(-c2ccoc2)n1)NCCCN1CCCCC1`, the figure is -55.1%.
As for `COc1cccc([C@@H]2CCN(Cc3ccc4ccccc4n3)C[C@H]2O)c1`, the figure is -18.4%; as for `COCC(=O)NCc1cc(=O)n2c(n1)CN(CC1CC1)CCC2`, 26.7%.
For the molecule `CS(=O)(=O)CCCSc1cccc(C#N)c1`, the INHIBITION stood at -9.08%.
As for `COc1ccc(CNC2CCCN(Cc3noc(C)n3)C2)cc1F` (configuration not stated), the figure is 40.3%; as for `CN(C)Cc1cc(C2CCN(C(=O)C3CCCNC3)CC2)nn1C` (configuration not stated), 27.2%.
For the molecule `CN1C[C@H](c2ccccc2)[C@H]2CN(C(=O)Cc3cccc(O)c3)CC[C@H]21`, the INHIBITION came out at 43.7%.
As for `Cc1nc(C)n(CC2CN(Cc3ccncc3)Cc3nccn3C2)n1` (configuration not stated), the figure is -15.6%; as for `CCc1nc(CNc2cc(C)nc(-c3cccnc3)n2)cs1`, 54.9%.
The result for `CNC(=O)c1cnc(C=Cc2cc(OC)c(O)c(OC)c2)s1` reads 50%; that for `CCOCc1ccccc1NC(=O)NC1CCN(C2CCCC2)C1` (configuration not stated), 58.6%; that for `Cc1ccc(CNC(=O)CNCC2CCN(CCO)CC2)s1`, 10.6%.
Regarding `COCCN1CCC(NCc2cccc(C)c2)C1` (configuration not stated), the INHIBITION was 15.6%.
Take `COC1CCCOC12CCN(C(=O)NCCc1cccs1)CC2` (configuration not stated): the INHIBITION is reported as -142%.
As for `CN1CCC(c2nc3ccc(-c4cccc(F)c4)cn3n2)CC1`, the figure is 33.5%; as for `CC(C)N(CC(N)=O)Cc1csc(C(C)(C)C)n1`, -7.31%; as for `CC(=O)N[C@@H]1CN(S(=O)(=O)c2ccc(Cl)cc2)C[C@H]1O`, -0.232%.
The result for `Cc1ccc(C)c(Oc2cc(-n3nc(C)c(C#N)c3N)nc(C)n2)c1` reads 55.6%; that for `Cc1cnn(C2CN(Cc3nc(-c4ccco4)no3)C2)c1`, -0.847%.
The result for `COCC(=O)N1CCCC1c1cccc(Cc2ccccc2F)n1` (configuration not stated) reads 24.4%.
Turning to `Cc1cccc(S(=O)(=O)NC(=O)CCc2cscn2)c1`, the INHIBITION was 18.6%.

Source of the values: ChEMBL document CHEMBL4513216, “Probing the Open Global Health Chemical Diversity Library for Multistage-Active Starting Points for Next-Generation Antimalarials” (ACS Infect Dis, 2020).
